High-throughput results from PubChem BioAssay.
Compounds with a hit are over-represented: about 2.9% of the library has one in this group of screens.
Nrf2 ARE act: qHTS of Nrf2 Activators. AREc32 ARE-luciferase reporter (MCF7-derived line), luminescence, 24 h. Potency, µM (highest dose often 46.1 µM), without a hit: at the highest dose activation, hits mostly activators. 0.31% of 410,000 active; further: % of control where 0% means no effect; nearly all actives have a fitted effect of over 65% in size
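ARE-driven firefly luciferase activity in AREc32 cells measured after a 24 hr compound exposure at 37 deg C, using Steady-Glo reagent and a 30 min room-temperature hold.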
ATXN2 expr inh: Primary qHTS for Inhibitors of ATXN expression; HEK-293 ATXN2-luciferase reporter, luminescence, 24 h; Potency, µM (titrated, usually from 57 µM), for inactives: at the top dose activity change, negative = inhibition, most hits filed as inhibitors; 0.72% of 360,000 active; AID 1745845, 2022; further: on the % scale 0 is the no-effect control and ±100 the full control effect; nearly all actives have a fitted effect of over 55% in size
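qHTS (up to 57 uM final) was run with 24 h compound exposure of reporter cells at 37 °C. Each well was multiplexed: SteadyGlo luminescence measured ATXN2-luciferase expression after a fluorogenic Gly-Phe-AFC viability readout (25 uM final).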
A549 tox: Nrf2 qHTS screen for inhibitors: counterscreen for cytotoxicity; A549 ARE-Fluc cells, CellTiter-Fluor viability, 18-24 h; Potency, µM (titrated, usually from 46 µM), without a hit: at the highest dose activity change, negative = cytotoxicity, most hits filed as inhibitors; 0.16% of 390,000 active; AID 504648, 2011; further: on the % scale 0 is the no-effect control and ±100 the full control effect
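Cytotoxicity counterscreen: CellTiter-Fluor fluorescence was measured in A549 ARE_Fluc cells after 18-24 h of compound exposure in a concentration series. The subsequent BugLite luminescent read reports ARE-luciferase activity.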
Nrf2 block: Nrf2 qHTS screen for inhibitors; A549 ARE-Fluc reporter, luciferase luminescence, 18-24 h; Potency, µM (series often up to 46 µM), for inactives: top-dose activity change, negative = inhibition, hits mostly inhibitors; 2.1% of 360,000 active; AID 504444, 2011; further: on the % scale 0 is the no-effect control and ±100 the full control effect; nearly all actives have a fitted effect of over 60% in size
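Quantitative HTS in A549 cells stably bearing an antioxidant response element-firefly luciferase construct. Inhibition of Nrf2-driven transcription was scored by luminescence after 18-24 h of compound exposure at 37 °C.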
ATXN viability: Viability Counterscreen for Primary qHTS for Inhibitors of ATXN expression; Potency, µM (highest dose often 56.7 µM), most hits filed as cytotoxic; S2 cells (HEK-293 line with an ATXN2-luciferase reporter) viability, CellTiter-Fluor protease fluorescence, 24 h; 0.49% of 400,000 active; further: nearly all actives have a fitted effect of over 40% in size
An asterisk follows results filed as active; i = inactive; ? = inconclusive; . = not tested or not shown; ! = a repeat was not active; [ ] = another dose, or the depositor's remark. The call rests on the fitted dose curve; in most records, active means well fitted curve in the direction sought with a large enough effect; inconclusive means small, poorly fitted or top-dose-only effect, or another doubt; inactive means no such curve, though single readings can be large; an effect the other way counts as inactive or inconclusive. Potency means the concentration at half of the fitted maximal effect.

SMILES	Nrf2 ARE act	ATXN2 expr inh	A549 tox	Nrf2 block	ATXN viability
COc1ccc(C2C3=C(CC(C)(C)CC3=O)Oc3ncn(CC(C)C)c(=N)c32)cc1 (configuration not stated)	2.4%	0.0%	-7.1%	7.0%	i
O=C(c1ccc([N+](=O)[O-])s1)N1CCN(c2ccccc2)CC1	-2.7%	.	?	20.6µM*	?
O=C(NCc1nnc2n1CCN(Cc1ccc(C(F)(F)F)cc1)CC2)c1ccccn1	.	.	.	.	i
COc1ccc(-c2nc3ccccc3c(=O)n2Cc2ccccc2)cc1OCc1ccc(NC(C)=O)cc1	.	.	0.6%	7.2%	.
O=C(C1CCCCC1)N1CCN=C1SCc1cccc([N+](=O)[O-])c1	4.4%	-1.3%	-2.0%	20.6µM*	i
O=C(C1CCN(c2ncnc3c2nc2n3CCCCC2)CC1)N1CCN(c2ccc(F)cc2)CC1	2.2%	.	6.5%	18.4µM*!	.
COc1ccccc1C(=O)NNC(=O)c1cccc(Cl)c1	?	.	4.8%	?	i
CC1CCC(NC(=O)c2ccc3c(c2)S(=O)(=O)c2ccccc2C3=O)CC1 (configuration not stated)	3.8%	1.6%	-13.0%	16.4µM*	i
COc1cccc(OCCSc2nc3ccccc3n2CC(=O)N2CCCCC2)c1	1.1%	-18.0%	-14.6%	18.4µM*	?
Cc1cccc(C)c1OCc1nc2c3cnn(-c4cccc(F)c4)c3ncn2n1	7.1%	.	2.7%	9.6%	.
CCOc1ccc(N=Nc2ccc(O)c3ncccc23)cc1	?	?	-12.1%	?	?
COc1ccc(OC)c(CN2C[C@H](Sc3ccc(F)cc3)C[C@H]2C(=O)N(C)C)c1	.	.	.	.	i
Cc1ccc2nc(N3C(=O)C(O)=C(C(=O)c4ccco4)C3c3cccs3)sc2c1 (configuration not stated)	?	47.8%	14.6µM*	?	i
COc1ccccc1-c1c(C)nn2c(N3CCCCCC3)cc(C)nc12	-0.8%	?	?	25.9µM*	?
Clc1cccc(Cl)c1CSc1nnc(/C=C/c2ccccc2)o1	1.3%	17.1%	2.1%	.	i
CCCCCc1c(CC)ncn1CCc1ccccc1OC	3.3%	?	.	.	15.8µM*
COc1ccc(-c2nnc3n2N=C(c2cc(OC)ccc2OC)CS3)c(OC)c1	.	.	-3.0%	10.4%	.
Cc1c(Cc2ccccc2)c(=O)n2c([nH]c3ccccc32)c1C#N	-0.3%	?	-20.7%	14.6µM*	i
O=[N+]([O-])c1ccc(NN=Cc2cccc3ccccc23)nc1	2.4%	-16.5%	-10.4%	1.7%	i
CCC1C(=O)NCCN1Cc1ccc2c(c1)CN(Cc1ccc(OC)c(OC)c1)CCO2 (configuration not stated)	.	.	.	.	i
CCOC(=O)N1CCN(c2ccc(S(=O)(=O)N(Cc3ccccc3)Cc3ccccc3)cn2)CC1	2.4%	-17.1%	-16.4%	16.4µM*	?
Cc1ccc2cc(CNC(C)CO)c(N3CCC(O)CC3)nc2c1 (configuration not stated)	.	.	.	.	i
COC(=O)c1scc(C)c1NC(=O)Nc1ccccc1	4.7%	-24.8%	-6.9%	.	i
C#CCN(C[C@@H]1[C@@H](OC(=O)NCc2ccc(OC)c(OC)c2)[C@@H](OC(=O)NCc2ccc(OC)c(OC)c2)Cn2c(=O)ccc(=O)n21)S(=O)(=O)c1ccc(C)cc1	-3.6%	?	.	.	20µM*
CC(C)=CC(O)C/C(C)=C/COc1ccc2ccc(=O)oc2c1 (configuration not stated)	-3.4%	?	-28.9%	10.3µM*	i
SMILES	Nrf2 ARE act	ATXN2 expr inh	A549 tox	Nrf2 block	ATXN viability
O=C(Nc1ccc(-c2csc(Nc3cccc(C(F)(F)F)c3)n2)cc1)c1ccccc1	-1.4%	?	-15.8%	?	?
COc1ccc(-c2oc3ccc(N4CCOCC4)cc3c2C#CCO)cc1	-0.6%	?	-9.0%	18.4µM*	?
COc1ccc2c(c1)OC(C)CN(CCNC(=O)c1csc(-c3cccs3)n1)C2 (configuration not stated)	.	.	.	.	i
CCN1CCN(c2c(S(=O)(=O)c3ccc(OC)cc3)cnc3cc(OC)c(OC)cc23)CC1	0.3%	-38.7%	-10.9%	5.2%	?
CC(=O)c1ccc(F)c(-c2cc(C)cc3c2OC(CNC(=O)Cn2nc(C)nc2C)C3)c1 (configuration not stated)	.	.	.	.	i
O=C(CNC(=O)c1cccc(OC(F)F)c1)Nc1ccc(Cl)cc1	0.1%	-7.2%	-8.0%	25.9µM*	i
CCCCc1c(-c2ccccc2OC)ncn1CCc1ccccc1OC	0.0%	?	.	.	31.6µM*
CCOC(=O)c1cc(-c2ccc(C)cc2)n(CCC(=O)Nc2ccc(OC)c(OC)c2)c1C	-0.9%	?	-12.7%	18.4µM*	?
CCOc1ccc(N2C(=O)N(Cc3c(F)cccc3Cl)c3ccccc3S2(=O)=O)cc1	0.0%	-9.0%	15.1%	.	i
CN1CCN(c2ccccc2NC(=O)C(Cc2ccccc2)n2cccc2)CC1 (configuration not stated)	-1.5%	0.0%	0.0%	0.0%	29.9µM*
CC(C)c1ccc(NC(=O)CSc2n[nH]c(=O)n2Cc2ccco2)cc1	5.4%	.	-4.1%	10.3µM*	i
Cc1cc(C(=O)CN2C(=O)C3CC=CCC3C2=O)c(C)n1-c1ccccc1 (configuration not stated)	-0.1%	29.0%	.	?	i
COc1ccc(N2C(=O)[C@@H]3C[C@H]2CN3Cc2cccn2-c2ccccn2)cc1Cl	.	.	.	.	i
CC1CCCCC1NC(=O)NC(=O)CCl (configuration not stated)	14.1µM*	5.6%	-9.7%	-0.5%	i
COc1ccc(-c2nc3c4ccccc4ccn3c2CN2CCCCC2)cc1OC	15.5%	.	-15.6%	4.9%	31.6µM*
COc1ccc(-c2ccc(OC)c([C@H]3[C@H]4C=CC[C@@H](C)[C@@H]4C(=O)N3Cc3ccccc3)c2)cc1OC	-0.4%	3.4%	-9.2%	?	i
COCC(=O)N(CCc1ccc(OC)c(OC)c1)Cc1cc2cc(C)ccc2nc1Cl	-0.2%	-20.4%	-1.1%	16.4µM*	i
O=C1N[C@@H](Cc2ccccc2)COC(=O)[C@@H](Cc2ccc(F)cc2)CC/C=C/C[C@H]1CC(=O)N(CCO)Cc1ccccc1	-2.0%	?	?	?	22.4µM*
CCN(C(=O)CN1C(=O)S/C(=C\c2ccc(Cl)cc2)C1=O)C1CCS(=O)(=O)C1 (configuration not stated)	-0.3%	-3.5%	-5.7%	-6.1%	i
Cc1cccc(NC(=O)C2CCN(S(=O)(=O)c3ccc(Cl)cc3)CC2)n1	0.1%	-15.8%	-6.7%	?	i
O=C(Nc1ccc(CN2CCS(=O)(=O)CC2)cc1)c1ccc(C(F)(F)F)cc1	-0.4%	-17.4%	-16.3%	18.4µM*	i
O=C(O)c1ccc(COc2ccccc2/C=C2\NC(=O)N(Cc3ccccc3)C2=O)cc1	0.0%	-1.1%	-4.4%	-17.6%	i
Cc1oc(-c2ccc3c(c2)OCCO3)cc1C(=O)NCC(=O)O	-0.9%	-37.3%	2.2%	?	i
